Compound activity (PubChem BioAssay)
Lmaj promast – inhibitors of Leishmania major promastigote growth; Leishmania major promastigotes, resazurin fluorescence viability; inhibition, % at 10 µM; 200,000 compounds, 9% hits; AID 1063; in the data active means inhibition above about 50%;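 further: promastigotes grown with compound for 44 hours at 28 °C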
bCat KO growth – beta-catenin-lacking colon tumor cell growth suppression; HCT116 beta-catenin knockout viability, CellTiter-Glo, 60 h; active compounds read low; viability, % at 10 µM; 140,000 compounds, 1.5% hits; AID 818;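 active means viability at or under a set limit, the compound median less 4 SD, cut at about 6% in these data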;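 further: 0% = Hyamine 1622 control at 20 µM and 100% = untreated cell control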
HCT116 PTEN-null – suppresses growth of cells with PTEN deletion; HCT116 PTEN-null viability, CellTiter-Glo, 60 h; active compounds read low; 140,000 compounds, 1.2% hits; viability, % at 10 µM;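 active means viability at or below a set limit, 4 SD under the median of all tested compounds, cut at about 3.7% in these data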;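 further: PTEN knockout HCT116 line with beta catenin targeted HCT116 as companion control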
p97 ATPase inh – human p97 ATPase inhibition; P55072; recombinant p97 ATPase, Kinase-Glo ATP luminescence, 3 h; inhibition, % at 8 µM; 220,000 compounds, 0.42% hits; AID 1481; in the data active means inhibition above about 15%;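 further: 0% = DMSO vehicle and 100% = wells lacking enzyme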
Target sequence (P55072 whole entry, looked up): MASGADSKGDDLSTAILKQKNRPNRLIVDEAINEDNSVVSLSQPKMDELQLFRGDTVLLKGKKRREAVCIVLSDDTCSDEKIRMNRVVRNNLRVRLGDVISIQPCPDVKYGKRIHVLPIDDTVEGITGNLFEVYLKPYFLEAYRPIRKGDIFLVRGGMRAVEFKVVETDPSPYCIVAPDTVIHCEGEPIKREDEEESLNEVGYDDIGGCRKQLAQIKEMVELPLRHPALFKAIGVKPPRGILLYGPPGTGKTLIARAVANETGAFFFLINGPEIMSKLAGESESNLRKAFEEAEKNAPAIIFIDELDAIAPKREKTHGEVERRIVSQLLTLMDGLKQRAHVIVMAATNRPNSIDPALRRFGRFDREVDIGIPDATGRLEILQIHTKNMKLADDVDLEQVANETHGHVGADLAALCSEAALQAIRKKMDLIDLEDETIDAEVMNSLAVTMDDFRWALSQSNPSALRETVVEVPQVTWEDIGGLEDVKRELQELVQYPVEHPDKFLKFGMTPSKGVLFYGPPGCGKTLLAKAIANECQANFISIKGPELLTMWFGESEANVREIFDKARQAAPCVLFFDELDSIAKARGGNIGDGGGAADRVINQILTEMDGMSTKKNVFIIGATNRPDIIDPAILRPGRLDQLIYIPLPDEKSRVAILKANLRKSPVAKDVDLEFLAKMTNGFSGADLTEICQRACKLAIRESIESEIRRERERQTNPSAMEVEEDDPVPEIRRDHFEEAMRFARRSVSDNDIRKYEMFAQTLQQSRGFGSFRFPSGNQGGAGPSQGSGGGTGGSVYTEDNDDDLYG
Insulin prom inh – TRM-6 insulin promoter activity inhibition. 130,000 compounds, 0.9% hits. inhibition, % at 2 µM. TRM-6 cells (human fetal islet line), insulin promoter-eGFP reporter, imaging; reporter expression induced with tamoxifen;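 active means inhibition above the mean plus 3 SD, with well images judged a real hit on visual review, cut at about 60% in these data, passing the limit was not always enough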
ROMK mod – human ROMK K+ channel modulation, primary screen. P48048. Tet-inducible ROMK, thallium flux fluorescence; actives lie on both sides. B-score at 10 µM. 130,000 compounds, 2% hits;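 active means signal ratio slope over the read window, or its plate-corrected B-score, at least 3 SD from the plate mean, either direction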;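 further: B-score of the F/F0 ratio slope over 7 to 12 s after thallium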
Lmaj promast 1uM – inhibitors of Leishmania major promastigote growth, repeat at 1 uM | 1,100 compounds, 13% hits | L. major promastigote growth, resazurin fluorescence, 48 h | AID 1258 | shares compounds with Lmaj promast | inhibition, % at 1 µM;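 active means inhibition above about 50% in both repeat tests, limit read from the data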
p97 inh conf – human p97 ATPase inhibition, confirmation. 760 compounds, 44% hits. inhibition, % at 8 µM. recombinant p97 ATPase, Kinase-Glo ATP luminescence. shares compounds with p97 ATPase inh. AID 1517;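 active means percent inhibition of p97 ATPase above a set limit, the primary screen's mean plus 3 SD, cut at about 15% in these data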;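 further: 0% = DMSO wells and 100% = wells lacking p97 protein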
ROMK hit retest – human ROMK channel modulation, retest confirmation; ROMK thallium flux, fluorescence ratio; active compounds read low; shares compounds with ROMK mod; 3,000 compounds, 54% hits; normalized thallium flux (F/F0 slope) at 10 µM;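 active means Flux at 10 µM at least 3 SD below or above vehicle control mean in one or both replicates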
An asterisk follows results filed as active. Shown are actives, neighbours in structure and some others; about 10% of the full set was active somewhere.

What do the screens show for `Cc1ccccc1-n1c(-c2ccc([N+](=O)[O-])cc2)nc2ccccc2c1=O`?
Lmaj promast: 6; bCat KO growth: 87; HCT116 PTEN-null: 81; p97 ATPase inh: 5; Insulin prom inh: -57; ROMK mod: -0.29

Results for CN1C(=O)C(=Cc2ccc(N3CCOCC3)o2)C(=O)N(C)C1=S ?
Lmaj promast: 3; p97 ATPase inh: 19*; Insulin prom inh: -27; p97 inh conf: -2

What do the screens show for `CC1(C)C[C@H]2C=C(C=O)[C@]3(C=O)C[C@]3(C)[C@H]2C1`?
Lmaj promast: 84*; bCat KO growth: 2.0*; HCT116 PTEN-null: 1.8*; p97 ATPase inh: 11; Insulin prom inh: -277; ROMK mod: -9.9*; Lmaj promast 1uM: -8; ROMK hit retest: 0.05*

How did CCN1CC=C(c2c[nH]c3ccccc23)CC1 do in these assays?
Lmaj promast: 99*; bCat KO growth: 79; HCT116 PTEN-null: 85; p97 ATPase inh: 5; Insulin prom inh: -271; Lmaj promast 1uM: -5

How did Clc1ccccc1Nc1ncnc(-n2cccc2)n1 do in these assays?
Lmaj promast: -4; bCat KO growth: 94; HCT116 PTEN-null: 85; p97 ATPase inh: 2; Insulin prom inh: -7

What do the screens show for `Cc1ccc(N2C(=O)NC(=O)C(CCc3ccccn3)(Cc3ccc(F)cc3)C2=O)cc1` (stereo not given)?
Lmaj promast: 13; p97 ATPase inh: 6; Insulin prom inh: -81; ROMK mod: -0.33

How did COc1ccc2nc3oc(C(=O)N4CCC5(CC4)OCCO5)cc3cc2c1 do in these assays?
Lmaj promast: -7; p97 ATPase inh: -6; Insulin prom inh: 67; ROMK mod: -0.17

Results for CCOC(=O)N1CCN(C(C)C(=O)c2c[nH]c3ccccc23)CC1 (stereo not given) ?
Lmaj promast: 5; bCat KO growth: 92; HCT116 PTEN-null: 90; p97 ATPase inh: 9; Insulin prom inh: 8

How did Cc1ccc(-c2ccc(=O)n(CC(=O)N3CCC4(CC3)OCCO4)n2)cc1 do in these assays?
Lmaj promast: -3; p97 ATPase inh: 0; Insulin prom inh: -80; ROMK mod: -0.55

How did OC1(c2ccc(F)cc2)CC2CCC(C1)N2Cc1nnnn1C1CCCC1 (stereo not given) do in these assays?
Lmaj promast: 7; bCat KO growth: 97; HCT116 PTEN-null: 82; p97 ATPase inh: -7; Insulin prom inh: 11; ROMK mod: -0.45

What do the screens show for `C[C@]12CC[C@@H]3c4ccc(O)c(O)c4CC[C@H]3[C@@H]1CC[C@@H]2O`?
p97 ATPase inh: 23*; p97 inh conf: 5

Results for CCNC(=O)NC(=O)C(C)OC(=O)c1c(C)nn(Cc2ccccc2Cl)c1Cl (stereo not given) ?
Lmaj promast: 51*; bCat KO growth: 78; HCT116 PTEN-null: 89; p97 ATPase inh: 0; Insulin prom inh: -56; ROMK mod: 0.67; Lmaj promast 1uM: -12

What do the screens show for `O=C1C(=O)c2ccccc2-c2ccccc21`?
Lmaj promast: 100*; bCat KO growth: 1.7*; HCT116 PTEN-null: 2.2*; p97 ATPase inh: 32*; Insulin prom inh: -17; p97 inh conf: 38*

How did CCc1cc(=O)[nH]c(SCCCF)n1 do in these assays?
Lmaj promast: 3; p97 ATPase inh: 8; ROMK mod: 0.25

Results for Cc1ccc(S(=O)(=O)N(C)C/N=C(\N)N[N+](=O)[O-])cc1 ?
Lmaj promast: -4; p97 ATPase inh: 15*; Insulin prom inh: 45; ROMK mod: 0.62; p97 inh conf: 7

How did Cc1nc2c(=O)n(C)c(=O)nc-2n(C)n1 do in these assays?
Lmaj promast: 101*; bCat KO growth: 1.5*; HCT116 PTEN-null: 1.5*; p97 ATPase inh: 31*; Insulin prom inh: -155; Lmaj promast 1uM: 101*; p97 inh conf: 38*

Results for COC(=O)c1cc(C(O)(C(=O)OC)C(F)(F)F)c(/N=C/N(C)C)s1 (stereo not given) ?
Lmaj promast: -1; bCat KO growth: 108; HCT116 PTEN-null: 107; p97 ATPase inh: -4

Results for CC1CCC[C@H](O)CCCCCc2cc(O)cc(O)c2C(=O)O1 (stereo not given in full) ?
Lmaj promast: 3; bCat KO growth: 105; HCT116 PTEN-null: 93; p97 ATPase inh: 17*; Insulin prom inh: -148; p97 inh conf: 25*

Results for CCCC(C)C1(CC)C(=O)NC(=O)N=C1N (stereo not given) ?
Lmaj promast: -5; bCat KO growth: 100; HCT116 PTEN-null: 101; p97 ATPase inh: 4; Insulin prom inh: 20; ROMK mod: 0.54

How did O=C(Nc1ccc(Cl)cc1)O/N=C(\c1ccccc1)c1ccccn1 do in these assays?
Lmaj promast: -8; bCat KO growth: 98; HCT116 PTEN-null: 98; p97 ATPase inh: 1; ROMK mod: -0.71

What do the screens show for `CC(=O)N1N=C2C3CCN(CC3)C2C1c1cccc2ccccc12` (stereo not given)?
Lmaj promast: 5; bCat KO growth: 85; HCT116 PTEN-null: 98; p97 ATPase inh: 16*; Insulin prom inh: -2; ROMK mod: -0.081; p97 inh conf: 11

Results for O=[N+]([O-])c1ccc(C2[C@H]3C(c4ccccc4)=NC4(CCCC4)N23)cc1 (stereo not given in full) ?
Lmaj promast: -4; bCat KO growth: 86; HCT116 PTEN-null: 79; p97 ATPase inh: 0

What do the screens show for `CCOC(=O)c1c(NS(=O)(=O)c2ccccc2)n(CCCOC)c2nc3ccccc3nc12`?
Lmaj promast: 96*; bCat KO growth: 94; HCT116 PTEN-null: 101; p97 ATPase inh: 45*; Insulin prom inh: 36; ROMK mod: 0.13; p97 inh conf: 17*

Results for CCn1nc(-c2ccccc2)nc2c(=O)n(C)c(=O)nc1-2 ?
Lmaj promast: 14; bCat KO growth: 0.7*; HCT116 PTEN-null: 1.4*; p97 ATPase inh: 37*; p97 inh conf: 34*

Results for O=C(c1ccc(Cl)cc1)C1CCCN(Cc2ccon2)C1 (stereo not given) ?
Lmaj promast: -9; p97 ATPase inh: 6; Insulin prom inh: 25; ROMK mod: -0.13

What do the screens show for `NC(=O)c1cn(C2OC(CO)C(O)C2O)c2ncnc(N)c12` (stereo not given)?
Lmaj promast: 99*; bCat KO growth: 2.7*; HCT116 PTEN-null: 3.0*; p97 ATPase inh: -4; Insulin prom inh: 64*; ROMK mod: 4*; Lmaj promast 1uM: 97*; ROMK hit retest: 0.092
